Screens (PubChem BioAssay)
Hits are enriched below; roughly 19% of the tested compounds scored in any of these assays.
uPA generation – blocks generation of uPA at the cell surface; cell surface uPA generation assay, qHTS; Potency, µM (highest dose often 38.3 µM), without a hit: top-dose activity change, negative = inhibition, usual class: inhibitors; actives 0.31% (n = 330,000); active = well fitted inhibition curve with a large enough effect; inconclusive = small, poorly fitted or top-dose-only effect; inactive = no such curve, though single readings can be large or run the other way; tested in mouse RAW 264.7 cells; also: potency is read from the fitted curve at half-maximal effect; nearly all actives have a fitted effect of over 55% in size
HT1080-NT tox – kills 2HG-producing HT-1080-NT fibrosarcoma cells. Potency, µM (doses to about 46.1 µM), for the others: at the top dose activity, negative = less viability, most hits filed as cytotoxic. actives 1.6% (n = 360,000). HT-1080-NT fibrosarcoma viability, CellTiter-Glo ATP luminescence, 48 h. AID 686970;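 also: NT is the 2HG producing partner of a matched IDH1 knockdown line; potency is read from the fitted curve at half-maximal effect; 0% = DMSO-treated cells and -100% = media-only wells without cells; nearly all actives have a fitted effect of over 55% in size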
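Viability by CellTiter-Glo luminescence after 48 h compound exposure at 37C of HT-1080-NT cells (750/well, RPMI, 5% FBS). % activity scaled between DMSO wells and medium-only wells, then curve-fitted and categorized by curve class.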
HT1080 IDH1KD tx – kills HT-1080 cells with IDH1 knockdown | HT-1080 IDH1 knockdown viability, ATP luminescence, 48 h | Potency, µM (series often up to 46.1 µM), without a hit: at the top dose activity, negative = toxicity, most hits filed as cytotoxic | actives 2% (n = 360,000);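 also: potency is read from the fitted curve at half-maximal effect; 0% = DMSO wells and -100% = cell-free medium wells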
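IDH1KD HT-1080 cells, 750/well, RPMI + 5% FBS; compound pinned after 2 h settling; 48 h, 37 °C; CellTiter-Glo luminescence; % activity normalised to DMSO and no-cell wells; curves fitted, classed by r2 and efficacy.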
TDP1 cell CPT – DT40-hTDP1 cell growth loss with CPT; actives 12% (n = 420,000); AID 686979; Potency, µM (series often up to 46.2 µM), inactives show at the top dose activity change, negative = growth inhibition, most hits filed as inhibitors; chicken DT40 Tdp1-/-;hTDP1 cells + 20 nM CPT, ATP luminescence, 48 h; also: potency is read from the fitted curve at half-maximal effect; nearly all actives have a fitted effect of over 55% in size
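Chicken DT40 Tdp1-/- cells complemented with human TDP1, 400 cells/well, exposed to compounds plus 20 nM camptothecin for at least 48 h at 37 C; viability read as ATP content by CellTiter-Glo luminescence.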
IL-1B inflam inh – inhibitors of inflammasome signaling (IL-1 beta secretion) | activity change, % at 57.5 µM | actives 4.7% (n = 360,000) | THP-1 LPS/ATP IL-1B secretion, AlphaLISA, 16 h; active compounds read low; in the data active = activity change below about -50%; inconclusive = mostly about -30% to -49%
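THP-1 cells pretreated 1 hr with compounds (up to 57.5 uM final), then stimulated with LPS (250 ng/mL final) plus ATP (1.25 mM final); secreted IL-1B measured by AlphaLISA after 16 hr, decreased signal indicating inhibition.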
TDP1 cell noCPT – qHTS for Inhibitors of human tyrosyl-DNA phosphodiesterase 1 (TDP1): qHTS in cells in absence of CPT; DT40 Tdp1-/- hTDP1 cells, no CPT, ATP luminescence, 48 h; Potency, µM (series often up to 46.2 µM), without a hit: at the highest dose activity change, negative = growth inhibition, hits mostly inhibitors; actives 15% (n = 420,000); AID 686978, 2013; also: potency is read from the fitted curve at half-maximal effect; nearly all actives have a fitted effect of over 55% in size
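Cells were dispensed at 400 per well, compounds added by pin tool, plates incubated ≥48 hr at 37 °C, then CellTiter-Glo added for 30 min at room temperature before luminescence reading. Line: DT40 Tdp1-/- complemented with hTDP1; camptothecin omitted.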
* = called active by the depositor; ? = inconclusive; . = not tested or not shown; ! = not active in a repeat; [ ] = another dose, or the depositor's remark. Unless noted, calls follow the shape of the dose curve; as a rule, active = well fitted curve in the direction sought with a large enough effect; inconclusive = small, poorly fitted or top-dose-only effect, or another doubt; inactive = no such curve, though single readings can be large; an effect the other way counts as inactive or inconclusive. Unless noted, % is scaled to controls: 0 for no effect and ±100 for the full control effect.

SMILES	uPA generation	HT1080-NT tox	HT1080 IDH1KD tx	TDP1 cell CPT	IL-1B inflam inh	TDP1 cell noCPT
COc1ccc(C(c2nnnn2-c2ccc(OC)cc2)N2CCC(n3c(=O)[nH]c4ccccc43)CC2)cc1 (stereo not given)	.	?	?	18µM*	?	9.2µM*
Nc1c(C(=O)Nc2ccc(OC(F)(F)F)cc2)sc2nc3c(cc12)N1CCC3CC1	.	.	.	16µM*	.	18µM*
C[C@@H]1C(=O)O[C@@H]2[C@H](O)C34[C@@H]5OC(=O)C3(O[C@H]3OC(=O)[C@H](O)C34[C@H](C(C)(C)C)[C@H]5O)[C@@]12O (stereo not given in full)	17%	-1%	-5%	-1%	9	-3%
CC1NCCOC1c1ccccc1 (stereo not given)	.	.	.	-1%	.	-6%
O=[N+]([O-])c1ccc(S(=O)(=O)NCC(c2ccco2)N2CCc3ccccc3C2)cc1 (stereo not given)	2%	-1%	0%	-21%	-3	?
Nc1nc(N)c2nc(CNc3ccc(C(=O)N[C@@H](CCC(=O)O)C(=O)O)cc3)cnc2n1	.	.	.	?	.	16µM*
O=C(OC1CC2CCC(N2)C1C(=O)O)c1ccccc1 (stereo not given)	1%	-17%	4%	20%	14	2%
O=C1NC(=O)N(c2ccc(Cl)cc2)C(=O)/C1=C\c1ccc(Sc2nc3ccccc3[nH]2)o1	-2%	-4%	-6%	16µM*	-2	?
COc1ccc(C(c2nnnn2-c2ccc3c(c2)OCCO3)N2CCC3(CC2)C(=O)NCN3c2ccccc2)cc1 (stereo not given)	.	-28%	?	?	-5	26µM*
Cc1ccc(-n2c(/C=C/c3ccccn3)nc3ccccc3c2=O)cc1	3%	0%	9%	?	-19	?
COc1ccccc1CCNC1CCC(C(C)(C)C)CC1 (stereo not given)	.	?	?	?	-65*	21µM*
CCCCCCCC(=O)NC(Oc1ccccc1[N+](=O)[O-])C(Cl)(Cl)Cl (stereo not given)	6%	-1%	0%	?	2	-16%
CC(C)=CC1C(C(=O)OCN2C(=O)C3=C(CCCC3)C2=O)C1(C)C (stereo not given)	.	.	.	-28%	.	-23%
CC(N)(COP(=O)(O)Oc1ccccc1)C(=O)O (stereo not given)	.	.	.	-19%	.	-5%
C[C@]1(O)CC[C@H]2[C@@H]3CCC4=CC(=O)CC[C@]4(C)[C@@]3(F)[C@@H](O)C[C@@]21C	-3%	12%	-7%	2%	17	-18%
CC12CCC3C(CC=C4CC5(CCC43C)OCCO5)C1CCC2=O (stereo not given)	2%	19%	24%	?	51	?
C=C(C)[C@H]1Cc2c(ccc3c2O[C@@H]2COc4cc(OC)c(OC)cc4[C@@H]2C3=O)O1	.	.	.	0.24µM*	.	0.24µM*
C=C1C(=O)OC2C1CCC(C)C1(O)C=CC(=O)C21C (stereo not given)	25%	?	?	2.6µM*	-109*	2.3µM*
O=c1[nH]c(=O)n(-c2ccccc2F)c(O)c1C=NCCC1=CCCCC1	9%	-7%	0%	11%	-21	?
O=C(c1ccccc1)c1ccc2nc(N3CCN(c4ccc(F)cc4)CC3)c3nncn3c2c1	.	.	.	7.3µM*	.	8.2µM*
COC(=O)OCC12CCC(O1)C1(C)C(=O)OCC21 (stereo not given)	3%	7%	11%	?	-5	29µM*
COc1cccc(-n2cnc3scc(-c4cccs4)c3c2=O)c1	-14%	-3%	3%[9.24 µM]	?	-64*	?
CCCCn1c(=O)c(C(=O)NCc2ccco2)c(O)c2ccccc21	4%	0%	19%	?	75	?
CC(C)CCn1c(=O)c(C(=O)NCc2ccco2)c(O)c2ccccc21	1%	22%	16%	?	-4	9.2µM*
Cc1cccnc1-n1c(C)nc2ccccc2c1=O	0%	-1%	-4%	-19%	-2	-7%
SMILES	uPA generation	HT1080-NT tox	HT1080 IDH1KD tx	TDP1 cell CPT	IL-1B inflam inh	TDP1 cell noCPT
CN1CC2CN(Cc3ccccc3)S(=O)(=O)C2C1 (stereo not given)	.	?	11%	-9%	2	3%
Cc1ccc(N=CN(C)C=Nc2ccc(C)cc2C)c(C)c1	.	.	.	6%	.	4%
CC1([N+](=O)[O-])COP(=O)(NC2CCCC2)OC1 (stereo not given)	3%	19%	13%	-12%	0	-1%
CCCCc1nc2ccccc2c(=O)n1-c1ccccc1[N+](=O)[O-]	8%	7%	3%	?	-20	15µM*
CC(C)CCOP(=O)(c1ccc(N(C)C)cc1)C(O)c1ccc(C(C)C)cc1 (stereo not given)	6%	-27%	-11%	?	-58*	21µM*
Cc1ccc(N=Nc2c(O)[nH]c(=O)[nH]c2=O)cc1S(=O)(=O)Nc1ccc(Br)cc1	4%	?	?	-13%	5	-1%
CN(C)c1nc(OCCNC(=O)COc2ccc(Cl)cc2Cl)nc(N2CCCCC2)n1	.	-1%[9.24 µM]	-4%	9.2µM*	-19	12µM*
COc1ccc(CCN)cc1	.	.	.	-19%	.	-20%
CNCC(O)c1cc(OCc2ccccc2)c(OCc2ccccc2)cc1F (stereo not given)	-14%	.	.	.	.	.
OCC1OC(n2cnc3cc(Cl)c(Cl)cc32)C(O)C1O (stereo not given)	.	?	?	15µM*!	?	?
O=C(CCCCCCCCCCC(=O)NCc1cccnc1)NCc1cccnc1	1%	?	4.6µM*	?	39	?
CCCc1nc(SC)ncc1C(=O)Nc1ccc(Cl)cc1C(=O)c1ccccc1	.	.	.	?	.	23µM*
O=C1NCN(c2ccccc2)C12CCN(C(c1ccnc3ccccc13)c1nnnn1C1CCCC1)CC2 (stereo not given)	.	-10%	-7%	?	-4	?
N#Cc1c(Cl)nc(Cl)c2c1CCN(Cc1ccccc1)C2	-6%	0%	?	?	.	16µM*
Oc1ccc2c3c1O[C@H]1c4c(c5ccccc5n4Cc4ccccc4)C[C@]4(O)[C@H](C2)N(CC2CC2)CC[C@@]314	.	.	.	12µM*	.	13µM*
Cc1ccc2c(c1)N(C(C)C(=O)N1CCC3(CC1)OCCO3)C(=O)CO2 (stereo not given)	1%	12%	-1%	-14%	-6	8%
O=c1c2ccccc2nc(/C=C/c2ccccn2)n1-c1ccccc1	7%	15%	14%	-25%	?	-20%
